Assay results reported in PubChem BioAssay.
Calls of active or inactive are those of the source. Unless noted, no rule for the calls is given here.

Key:
[1] = compound effects on lung adenocarcinoma cell viability – A549, calcein-AM fluorescence, 48 h, basal, profiling panel (AID 1162); conditions: higher = more signal; also: test concentration not given here
[2] = compound effects on differentiated 3T3-L1 adipocyte viability – cell-based, 3T3-L1 adipocytes, calcein-AM fluorescence, 48 h, basal, profiling panel (AID 1163); conditions: 3T3-L1 adipocytes viability, higher = more signal; also: test concentration not given here
[3] = compound effects on hepatocellular carcinoma cell viability – HepG2, calcein-AM fluorescence, 48 h, basal, profiling panel (AID 1164); conditions: higher = more signal; also: test concentration not given here
[4] = compound effects on multiple myeloma cell viability – MM1S, calcein-AM fluorescence, 48 h, basal, profiling panel (AID 1165); conditions: higher = more signal; also: test concentration not given here
[5] = calcein-AM signal in unstimulated myeloma cells – cell-based, calcein-AM fluorescence, 48 h, PK04 Diversity Set, profiling panel (AID 1166); conditions: RPMI8226 myeloma viability, higher = more signal;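 also: cells grown under basal conditions without added stimulus; test concentration not given here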
[6] = JC-1 mitochondrial signal, unstimulated HepG2 cells – cell-based, JC-1 fluorescence, 24 h, 100 nL compound, profiling panel (AID 1167); conditions: HepG2 mitochondrial potential, higher = more signal; also: test concentration not given here
[7] = JC-1 mitochondrial signal, unstimulated adipocytes – cell-based, JC-1 fluorescence, 3T3-L1 adipocytes, 24 h, 100 nL compound, profiling panel (AID 1168); conditions: JC-1 mitochondrial fluorescence, higher = more signal, called active from +8 up or from −8 down; also: test concentration not given here
[8] = JC-1 mitochondrial signal, unstimulated myeloma cells – cell-based, JC-1 fluorescence, RPMI8226, 24 h, 100 nL compound, profiling panel (AID 1169); conditions: JC-1 mitochondrial potential fluorescence, higher = more signal; also: test concentration not given here
[9] = JC-1 mitochondrial signal, unstimulated MM1S myeloma – cell-based, JC-1 fluorescence, 24 h, 100 nL compound, profiling panel (AID 1170); conditions: MM1S mitochondrial potential, higher = more signal; also: test concentration not given here
[10] = resazurin metabolic signal in A549 cells – cell-based, resazurin fluorescence, 24 h, PK04 Diversity Set, profiling panel (AID 1171); conditions: A549 viability, higher = more signal, called active from +8 up or from −8 down; also: test concentration not given here
[11] = resazurin metabolic signal in HepG2 cells – cell-based, resazurin fluorescence, 24 h, PK04 Diversity Set, profiling panel (AID 1172); conditions: HepG2 viability, higher = more signal; also: test concentration not given here
[12] = budding yeast growth changes without added modifier – OD600, strain BY4716, 24 h, basal condition, primary screen (AID 1173); conditions: S. cerevisiae BY4716 growth, OD600, 24 h; higher = more signal, called active from +8 up or from −8 down
[13] = viability profiling in MM1S myeloma cells – cell-based, resazurin fluorescence, basal, 24 h, PK04 Diversity Set, profiling panel (AID 1174); conditions: higher = more signal, called active from +8 up or from −8 down; also: test concentration not given here
[14] = target: Dihydroorotate dehydrogenase (quinone), mitochondrial (Plasmodium falciparum (isolate 3D7)) (UniProt Q08210); experiment: inhibition of P. falciparum DHODH – biochemical, C-terminal His tag, absorbance 600 nm, primary screen (AID 1175); conditions: PfDHODH enzyme, DCIP absorbance 600 nm; higher = more signal, called active from +8 up or from −8 down;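 also: recombinant parasite enzyme with a five histidine tag at its C terminus; test concentration not given here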
Chain of Dihydroorotate dehydrogenase (quinone), mitochondrial (Plasmodium falciparum (isolate 3D7)) (Q08210 whole entry, looked up): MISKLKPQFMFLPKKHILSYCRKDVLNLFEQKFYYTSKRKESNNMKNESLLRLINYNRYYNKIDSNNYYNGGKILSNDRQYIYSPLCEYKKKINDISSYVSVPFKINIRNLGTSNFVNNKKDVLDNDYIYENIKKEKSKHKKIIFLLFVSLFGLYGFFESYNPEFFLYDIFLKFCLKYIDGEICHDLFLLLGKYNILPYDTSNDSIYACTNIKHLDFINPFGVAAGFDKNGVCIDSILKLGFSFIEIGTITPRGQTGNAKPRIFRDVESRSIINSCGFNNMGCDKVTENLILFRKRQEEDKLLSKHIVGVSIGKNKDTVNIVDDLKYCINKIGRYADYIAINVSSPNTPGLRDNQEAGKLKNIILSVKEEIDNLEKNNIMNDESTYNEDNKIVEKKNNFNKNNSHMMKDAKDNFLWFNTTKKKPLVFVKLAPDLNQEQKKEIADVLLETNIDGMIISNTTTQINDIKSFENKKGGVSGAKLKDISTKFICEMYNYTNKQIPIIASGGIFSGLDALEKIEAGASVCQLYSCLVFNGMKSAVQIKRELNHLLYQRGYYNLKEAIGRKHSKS

[15] = inhibition of PAO1 biofilm formation – strain PAO1, LB-PBS medium, absorbance 600 nm, primary screen (AID 1176); also: test concentration not given here; conditions: P. aeruginosa PAO1 growth/biofilm, A600, 12 h; higher = more signal
[16] = growth modulation of vineyard yeast isolate – strain RM11-1a, OD600, basal, 24 h, primary screen (AID 1177);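 also: cultures grown under basal conditions with no added stressor; test concentration not given here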; conditions: S. cerevisiae RM11-1a growth, OD600, 24 h; higher = more signal, called active from +8 up or from −8 down
[17] = growth of efflux-deficient E. coli DRC39 – strain DRC39, OD650, 24 h, E. coli filamentation inducers, primary screen (AID 1178);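 also: growth measured as culture turbidity by optical density at 650 nm; test concentration not given here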; conditions: E. coli DRC39 acrAB, higher = more signal, called active from +8 up or from −8 down
[18] = growth of efflux-deficient E. coli DRC39 – strain DRC39, OD650, 48 h, E. coli filamentation inducers, primary screen (AID 1179);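 also: screen aims at cell division blockers that make cells filament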; conditions: E. coli DRC39 delta-acrAB growth, higher = more signal, called active from +8 up or from −8 down
[19] = viability profiling in RPMI8226 myeloma cells – cell-based, resazurin fluorescence, basal, 24 h, PK04 Diversity Set, profiling panel (AID 1180); conditions: higher = more signal;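 also: RPMI8826 multiple myeloma cell line at 5000 cells per well; test concentration not given here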
[20] = target: E3 ubiquitin-protein ligase XIAP (Homo sapiens) (UniProt P98170); experiment: small molecules binding XIAP protein – biophysical, small-molecule microarray, fluorescence 635 nm, primary screen (AID 1181); conditions: higher = more signal;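 also: score merges 667 nm emission and signal to noise over triplicate slides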
Chain of E3 ubiquitin-protein ligase XIAP (Homo sapiens) (P98170 whole entry, looked up): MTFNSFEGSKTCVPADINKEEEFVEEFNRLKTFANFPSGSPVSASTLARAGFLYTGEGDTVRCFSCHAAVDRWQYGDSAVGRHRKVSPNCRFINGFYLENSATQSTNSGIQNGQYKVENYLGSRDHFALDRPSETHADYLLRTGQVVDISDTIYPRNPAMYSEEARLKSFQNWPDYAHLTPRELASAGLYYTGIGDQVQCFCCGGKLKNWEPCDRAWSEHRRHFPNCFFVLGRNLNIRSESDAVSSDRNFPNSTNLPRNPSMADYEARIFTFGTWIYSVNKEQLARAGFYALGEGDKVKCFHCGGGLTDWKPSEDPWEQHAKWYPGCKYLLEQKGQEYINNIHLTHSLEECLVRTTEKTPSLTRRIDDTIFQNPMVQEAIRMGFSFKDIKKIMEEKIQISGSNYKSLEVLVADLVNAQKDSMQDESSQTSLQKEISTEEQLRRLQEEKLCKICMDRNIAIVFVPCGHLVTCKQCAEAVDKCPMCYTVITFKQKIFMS

SMILES	z-score [1]	z-score [2]	z-score [3]	z-score [4]	z-score [5]	z-score [6]	z-score [7]	z-score [8]	z-score [9]	z-score [10]	z-score [11]	z-score [12]	z-score [13]	composite z-score [14]	z-score [15]	z-score [16]	z-score [17]	z-score [18]	z-score [19]	composite z-score [20]
C=CCOC(=O)[C@H]1[C@@H]2C(=O)O[C@@H](c3ccccc3)[C@@H](c3ccccc3)N2[C@@H](c2ccc(OCCOC(=O)[C@@H]3C[C@@H]4C(=O)N5CCC[C@H]5C(=O)N4[C@@H]3c3ccc(O)cc3)cc2)[C@]12C(=O)Nc1ccc(I)cc12	-0.455	0.276	0.018	0.0967	-0.0749	-1.24	0.88 (inactive)	-0.655	-1.37	-0.273 (inactive)	-0.384	1.04 (inactive)	-0.996 (inactive)	-1.13 (inactive)	3.91 (inactive)	1.08 (inactive)	-0.102 (inactive)	0.0802 (inactive)	-0.686	-0.083
COc1cccc(/C=C/C=O)c1	0.482	-0.132	0.844	-1.38	-0.803	1.04	0.532 (inactive)	-0.109	-0.253	0.336 (inactive)	0.445	-6.49 (inactive)	-0.687 (inactive)	-0.0136 (inactive)	-0.131 (inactive)	0.0721 (inactive)	0.635 (inactive)	0.403 (inactive)	0.884	-0.0224
CCOC(=O)C1CCCCN1 (stereo not given)	-0.293	0.542	0.0621	0.481	0.166	-0.319	0.121 (inactive)	0.292	0.319	-0.642 (inactive)	-0.241	0.466 (inactive)	0.122 (inactive)	-0.254 (inactive)	0.0619 (inactive)	0.0958 (inactive)	-0.33 (inactive)	-0.0724 (inactive)	-0.809	-0.222
CC(C)N1C(=O)C[C@@](C(=O)NCCCN(C)C)(c2ccc([N+](=O)[O-])cc2)[C@H]1c1ccc(CO)cc1	0.173	0.165	-0.093	-0.367	0.768	-0.459	-1.18 (inactive)	0.701	0.169	-0.28 (inactive)	0.0314	-0.67 (inactive)	-1.21 (inactive)	0.352 (inactive)	0.745 (inactive)	-0.379 (inactive)	-0.328 (inactive)	-1.02 (inactive)	-0.198	-0.267
C=CCOC(=O)[C@H]1[C@@H]2C(=O)O[C@@H](c3ccccc3)[C@@H](c3ccccc3)N2[C@@H](c2ccc(OCCOC(=O)[C@H]3C[C@H]4C(=O)N[C@@H](CCCCNC(C)=O)C(=O)N4[C@H]3c3ccc(O)cc3)cc2)[C@]12C(=O)Nc1ccccc12	1.72	0.496	1.27	-0.643	1.03	-0.297	-0.0783 (inactive)	-0.748	-0.175	2.07 (inactive)	2.07	-1.68 (inactive)	1.74 (inactive)	-0.875 (inactive)	2.52 (inactive)	-2.05 (inactive)	2.63 (inactive)	2.11 (inactive)	1.11	0.0013
CC(C)[Si](C#CCCCC#N)(O[C@H](c1ccccc1)c1cn([C@H](CO)Cc2ccccc2)nn1)C(C)C	0.773	-0.0379	-0.0933	0.172	0.231	0.0258	-0.393 (inactive)	0.266	-1.47	0.723 (inactive)	0.374	-9.13 (active)	0.288 (inactive)	-0.804 (inactive)	1.44 (inactive)	-1.8 (inactive)	0.178 (inactive)	0.362 (inactive)	0.289	-0.111
CC(C)(C)OC(=O)CC[C@@]1(C(=O)NCc2ccccc2)N=C(c2ccc(OCCCO)cc2)O[C@@H]1c1ccccc1N=[N+]=[N-]	-0.365	1.55	-0.258	-1.68	-1.41	0.515	1.35 (inactive)	-1.01	0.24	-0.682 (inactive)	-0.409	0.381 (inactive)	-1.36 (inactive)	1.45 (inactive)	1.2 (inactive)	1.99 (inactive)	2.98 (inactive)	0.914 (inactive)	-0.362	0.23
C=C(COC)/C(=C/C[C@H](OC(=O)c1ccncc1)c1ccccc1OCCO)c1cnc2ccccc2c1	0.265	0.688	-0.693	-2.28	-0.533	1.23	-0.296 (inactive)	-0.32	-0.0279	2.05 (inactive)	2.02	-0.865 (inactive)	0.247 (inactive)	-3.12 (inactive)	-0.104 (inactive)	-0.0351 (inactive)	0.213 (inactive)	-0.121 (inactive)	0.377	-0.0102
O=C1O[C@@H](c2ccccc2)[C@@H](c2ccccc2)N2[C@@H](c3ccc(O)cc3)[C@]3(C(=O)Nc4ccc(C#CC5(O)CCCCCC5)cc43)[C@@H](C(=O)NC[C@H](O)c3ccccc3)[C@H]12	-0.0476	0.264	-0.181	-2.14	-1.31	-2.14	-1.16 (inactive)	-0.66	-0.279	0.119 (inactive)	0.677	-0.263 (inactive)	-0.418 (inactive)	0.409 (inactive)	0.348 (inactive)	0.417 (inactive)	-0.839 (inactive)	-0.938 (inactive)	-0.809	-0.312
